In paper PMC13494018:

B1: design_605_6ebdab39-eaab-4492-afcb-164e20c3b25e_2228_dldesign_0_cycle1_af2pred (protein)
chain: SALAERARALRAAARAEAAADPENAAAIARAGARELRALYRENRDRITPEERATISAAAADLYELAAEAEAE
B2: design_605_6ebdab39-eaab-4492-afcb-164e20c3b25e_1234_dldesign_0_cycle1_af2pred (protein)
chain: SGVKETAIEVAEDAKKAAEEAEKLAKEKPEFAKELKKVAEKAKKAAKKALEGAKKSEEEARKATAEAATALALAENVIDTVKLA
B3: design_605_6ebdab39-eaab-4492-afcb-164e20c3b25e_1026_dldesign_0_cycle1_af2pred (protein)
chain: AEKEETEEKAKEVLKKAEEAAEKILKKDPKKAQEVYRIIFLGESKRLAGDYEEALKLYEEALKKAEELNKEL
B4: design_605_6ebdab39-eaab-4492-afcb-164e20c3b25e_2126_dldesign_0_cycle1_af2pred (protein)
chain: DELEKYKKEAKEAAKEAIKEAKELGKLIGDEKWAKANQEKIKKIEEKAQKSKDAEVAKKYAEELKKAKEKLKKIKKRAKEALE
B5: design_605_6ebdab39-eaab-4492-afcb-164e20c3b25e_1027_dldesign_0_cycle1_af2pred (protein)
chain: ALEEAKKKIEEAEKRASKRLDEVAAKVSPEEAKKLEEAKKELKEKTEKAKKLSPEEAIKLAAEAAAKAYEAAAEARAKE
B6: design_605_6ebdab39-eaab-4492-afcb-164e20c3b25e_1493_dldesign_0_cycle1_af2pred (protein)
chain: TIEKNVALAEKLAERAKEVAKKAAADPNKKEAAKLAKKAAELAKEAAALAKEGKIAEGAKKMHEARELLAEAEHLLRK
B7: design_605_6ebdab39-eaab-4492-afcb-164e20c3b25e_1415_dldesign_0_cycle1_af2pred (protein)
chain: AAKLEAKMKAMDMAVEAGEADAEDEEKGKEKLEELKKMVEEIAKEIGEEAGESAWRIAMDVYEHTVKMKK
B8: design_605_6ebdab39-eaab-4492-afcb-164e20c3b25e_1481_dldesign_0_cycle1_af2pred (protein)
chain: SEVEEAIKKIKDTAAKATAAAIAAAAVDPTLGANVAADGQAKLTELAWEYSKKYPEHKEEIEKTRKEERKAMRDAVGAAIAAVA
B9: design_605_6ebdab39-eaab-4492-afcb-164e20c3b25e_2187_dldesign_0_cycle1_af2pred (protein)
chain: SAAKEEAKKEAEKLKEKVKKLKKELEENKDNKEKAKKIAKEAREVIREARELGKKYASFKEVHKELSEAAAEAAEVRAEADLYAS
B10: design_605_6ebdab39-eaab-4492-afcb-164e20c3b25e_2465_dldesign_0_cycle1_af2pred (protein)
chain: AKKLQEAADEANKAFALLAKAAKAHPEIKEEALAAKKAALTMLEGKNAKEAAKAAKEKLKAAAQKAPEVAAEMAAAMKAVDKMLEL
B11: design_605_6ebdab39-eaab-4492-afcb-164e20c3b25e_2056_dldesign_0_cycle1_af2pred (protein)
chain: MKEELLKISEESHQAAAEAQFLAAKNPSVKPLAEEAKKHAKKSIEAAKEGDLEKAKEHYKKVLELKEKAKKE
B12: design_605_6ebdab39-eaab-4492-afcb-164e20c3b25e_1516_dldesign_0_cycle1_af2pred (protein)
chain: EKEKEAKEIIEKARKALKEARKKLKAKGATPEQAKKMQEARELAAEADYLAKKDPKKGKEIAEKAIELAKKAAE
B13: design_605_6ebdab39-eaab-4492-afcb-164e20c3b25e_1884_dldesign_0_cycle1_af2pred (protein)
chain: NKKKEEAAKLAKESLAKAKEIADYAVANKDTINKAEATALATEAASYAAEALGYAAFAGKEEYEKMKKEFKEIREKMKAVLDAI
B14: design_605_6ebdab39-eaab-4492-afcb-164e20c3b25e_2478_dldesign_0_cycle1_af2pred (protein)
chain: SAAAEAARKAEAKKAADEYYAKGEEYYQKALDDPKNAKKYLQKAYSYYLLAAQAYEIAGDKEKAKEAEEKADKAAEA
B15: design_605_6ebdab39-eaab-4492-afcb-164e20c3b25e_1133_dldesign_0_cycle1_af2pred (protein)
chain: NAAEIAAAKAALAEARAAFEAAGAALVAADPSYAPQVAKALARIDKLEADGKANPALAAEYYQLATDIAEDQAANAKKLLAAIT
B16: design_605_6ebdab39-eaab-4492-afcb-164e20c3b25e_904_dldesign_0_cycle1_af2pred (protein)
chain: AEAEKKAKEGKEKMEAGKKKLAEAKKTGSAELAKEAAKLFKEAGKLFAAVPEQQANAAEAAKLAHEAYELAAEARAK
B17: design_605_6ebdab39-eaab-4492-afcb-164e20c3b25e_2390_dldesign_0_cycle1_af2pred (protein)
chain: AAEKLKEKVEKIKKEAEEKAKKAKTKEEAAKIYREGAEKIRKLATEALKKDPSVEPAVKYGSKVAAELREKAAELDVLANRE
B18: design_605_6ebdab39-eaab-4492-afcb-164e20c3b25e_1473_dldesign_0_cycle1_af2pred (protein)
chain: AKEILDAQMKILDAANEAEKVDPELGKEIREKYKKVAEEGKKLSPEEALKALKAMAEEAEKKAKEAKKEAEKKKLE
B19: design_605_6ebdab39-eaab-4492-afcb-164e20c3b25e_883_dldesign_0_cycle1_af2pred (protein)
chain: DAEIQAILEQAKKALKAAKESLEKGKKYEEEGKKNLAEAYYEHAIHNAEQAIKLAEQNIAAGGKPEEAQKIKDEAKKVKEEAKG
B20: design_605_6ebdab39-eaab-4492-afcb-164e20c3b25e_2479_dldesign_0_cycle1_af2pred (protein)
chain: MKEASEAAAKAYEYMAEALYYGKKASEEAAKEAEKAAKEVKELLKKAREAAKEGKYEEAKKLAEEAYKLAKETYEKLKKELEKKKA
B21: design_605_6ebdab39-eaab-4492-afcb-164e20c3b25e_2016_dldesign_0_cycle1_af2pred (protein)
chain: KAEEEAKKAVEFLLALGKEHPAGAEYAEKAAKAIENGEDIGTAMAYAWAAGQAVGDAALADKAMDKVAEAHMARK
B22: design_605_6ebdab39-eaab-4492-afcb-164e20c3b25e_799_dldesign_0_cycle1_af2pred (protein)
chain: GEKEKLKKEAEELEKKAKELEKKAEEKFKKNIKKGSKALSYVEQAKNAAKVAKKYAEEGKVEEAKKALEKAKEYLKKAKEYVEE
B23: design_605_6ebdab39-eaab-4492-afcb-164e20c3b25e_1965_dldesign_0_cycle1_af2pred (protein)
chain: VAKSYAEAAKDYTAATEAFTTAATLGADAGVATAKAKLDPGLASIVSTTIKANDAAARAAGAKRWAKRAEKYKAAAEKAAA
B24: design_605_6ebdab39-eaab-4492-afcb-164e20c3b25e_1042_dldesign_0_cycle1_af2pred (protein)
chain: ELEKLAKKAEDAAAVLKNSKARAHALSAALQLEAGNKELAKKSATAAAAVLDANPDITPEEEKARDALKEIADWLA
B25: design_605_6ebdab39-eaab-4492-afcb-164e20c3b25e_2299_dldesign_0_cycle1_af2pred (protein)
chain: ELEELKKKHEAYEEYLKAIAYYEQSKLSKSLAEEAKQKAAEHINKANKLLGKEELSLEEAVKEAEKLDENASEIVKKLVETKKKIEEL
B26: design_605_6ebdab39-eaab-4492-afcb-164e20c3b25e_1749_dldesign_0_cycle1_af2pred (protein)
chain: MTPEELRKAEVEALIKKASEAMGEARFYANYAKLTGDKEAAKKAAEAAKKAIEYLTAAAALSTDPAVKARAKAAAERAKKLAKEALE
B27: design_605_6ebdab39-eaab-4492-afcb-164e20c3b25e_1733_dldesign_0_cycle1_af2pred (protein)
chain: AAEKGKNLAESVKLFSEQALENGKKLGAEALKEAAKRIKKRGDKAVTTIAKDPSAAPYAKEAEAITKDYIKKAEEAAKKAK
B28: design_605_6ebdab39-eaab-4492-afcb-164e20c3b25e_1941_dldesign_0_cycle1_af2pred (protein)
chain: AAAEEKAAEEEMKKLGEKNVEKVKKAAKKGAEEAEKAVKEAFKDFEKAAKTPASINVGQKAREEMLGIAAEARIKE
B29: design_605_6ebdab39-eaab-4492-afcb-164e20c3b25e_778_dldesign_0_cycle1_af2pred (protein)
chain: EVKELIKKAKELIEKAEKLTKSGEKLEEGEKAAEEAKKVVEEAKKVAKDSTPEEKFAVAEALAELRNVEREIKKAKEEK
B30: design_605_6ebdab39-eaab-4492-afcb-164e20c3b25e_1054_dldesign_0_cycle1_af2pred (protein)
chain: DVTEKAKKAAEEALKADAETAAKLLSEAAKLAVEAGDSEGMHIIRQAISEMDFAGKKEGAAKARAAAAAAVRARQAALAA
B31: design_605_6ebdab39-eaab-4492-afcb-164e20c3b25e_1459_dldesign_0_cycle1_af2pred (protein)
chain: AAEEARKKKLEEFAKKAKEAAKKFSPEYAKKAKEAAKLYEQGKTATPAEAAALAQKARQLLAEAEYEDKK
B32: design_605_6ebdab39-eaab-4492-afcb-164e20c3b25e_2341_dldesign_0_cycle1_af2pred (protein)
chain: LTDEELKEIAKKVAEEAGEKALKLLREGKSIMEAADAADELVKTVEFLPQEYFLYAAKLAAEKVAEAGREVIEERKREEA
B33: design_605_6ebdab39-eaab-4492-afcb-164e20c3b25e_1837_dldesign_0_cycle1_af2pred (protein)
chain: MDKEKIKKKLYKELSEAAKKGAMAVFDVVDKAYDEGTAELAKEAAEEVAKETTPEEAKAMRAGARYLEAATA
B34: design_605_6ebdab39-eaab-4492-afcb-164e20c3b25e_1408_dldesign_0_cycle1_af2pred (protein)
chain: AEEEEKIKKKAKEIVDTIVKAAKEGLEKARKTAAELAKKYGMKTEDAALVRSLAVKTAKEGGKYYEDAVEAAVEGIKE
B35: design_605_6ebdab39-eaab-4492-afcb-164e20c3b25e_2239_dldesign_0_cycle1_af2pred (protein)
chain: GEKEKYAEEIKKIAKELKALGTPEGEKGAKVAERLSKQAKKTKKAEHAKGYLDIAKDIEKQAKALIAAKQ
B36: design_605_6ebdab39-eaab-4492-afcb-164e20c3b25e_1926_dldesign_0_cycle1_af2pred (protein)
chain: SPAEERRAKATAYAARVAKEDPEFALELIREAAKADPETATEVVKAMTEAATKAAAEVDPEKAKELKEKGEAILKEVEKA
B37: design_605_6ebdab39-eaab-4492-afcb-164e20c3b25e_2348_dldesign_0_cycle1_af2pred (protein)
chain: DPALEEAKKHAEELAAKLSPDLAKEFKEFADFVLANAEKVITANKDNPEKRKEAGEQAKKVISSAAEAAIKLDK
B38: design_605_6ebdab39-eaab-4492-afcb-164e20c3b25e_858_dldesign_0_cycle1_af2pred (protein)
chain: ALEEFKKLLQKLIDLTAAVPEAAKAREELENGTPREALKAAIKAAKAKAAADPSVAPELEKLVHELSQAAAEAELELKK

Each binder was assayed against VTCN1, Q7Z7D3.
Chain of VTCN1, Q7Z7D3 (Q7Z7D3 whole entry): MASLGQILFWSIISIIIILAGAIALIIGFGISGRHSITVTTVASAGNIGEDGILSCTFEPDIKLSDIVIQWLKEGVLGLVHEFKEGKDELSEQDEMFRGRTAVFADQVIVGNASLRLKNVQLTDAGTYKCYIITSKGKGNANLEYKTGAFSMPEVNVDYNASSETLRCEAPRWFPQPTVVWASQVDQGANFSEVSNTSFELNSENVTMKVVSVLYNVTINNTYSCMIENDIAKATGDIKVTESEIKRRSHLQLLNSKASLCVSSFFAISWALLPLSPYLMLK

Binding in a display sort, inactive:
B1 not found, B2 not found, B3 not found, B4 not found, B5 not found, B6 not found, B7 not found, B8 not found, B9 not found, B10 not found, B11 not found, B12 not found, B13 not found, B14 not found, B15 not found, B16 not found, B17 not found, B18 not found, B19 not found, B20 not found, B21 not found, B22 not found, B23 not found, B24 not found, B25 not found, B26 not found, B27 not found, B28 not found, B29 not found, B30 not found, B31 not found, B32 not found, B33 not found, B34 not found, B35 not found, B36 not found, B37 not found, B38 not found
